# Reference: PMC7862700, “An all-to-all approach to the identification of sequence-specific readers for epigenetic DNA modifications on cytosine”
# What was measured:
# Assay in all cases: DAPPL (digital affinity profiling via proximity ligation, sequencing); 10 mM Tris-HCl pH 7.5, 50 mM NaCl, 1 mM DTT, 4% glycerol, room temperature, 30 min; GST-TFs on glutathione beads, 16-mer random dsDNA library, 0.1% formaldehyde crosslink after washing; high values mean tight binding
# FEV = biological target: T1, FEV (Homo sapiens, UniProt Q99581 1-238); conditions: protein: recombinant; tags: N-terminal GST; dsDNA, one strand shown
# T1 sequence: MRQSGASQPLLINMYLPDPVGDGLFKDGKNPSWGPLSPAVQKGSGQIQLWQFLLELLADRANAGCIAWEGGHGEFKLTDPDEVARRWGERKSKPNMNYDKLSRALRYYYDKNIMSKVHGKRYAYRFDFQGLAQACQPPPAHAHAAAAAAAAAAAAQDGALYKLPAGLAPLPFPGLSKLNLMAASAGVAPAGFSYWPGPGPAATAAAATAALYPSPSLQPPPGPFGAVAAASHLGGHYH
# Procedure, shortened: (§1)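 After expression in yeast as GST fusions, human transcription factors were bound to glutathione beads, DNA-barcoded and mixed with a tag-only sample. The pools were incubated with 200 nmole of a 16-mer random double-stranded DNA library in Tris/NaCl/DTT/glycerol buffer (30 min, room temperature), washed and crosslinked with 0.1% formaldehyde. Proximity ligation with BsaI/T4 ligase ran for 1 h at 37 °C, before PCR amplification and sequencing on an Illumina NextSeq500. Binding signal is a hexamer's read frequency for a factor divided by its frequency for the tag-only sample.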
# ETV5 = ETV5 (Homo sapiens, UniProt P41161 1-510); conditions: protein: recombinant; tags: N-terminal GST; dsDNA, one strand shown
# Procedure, shortened: as §1
# HSF1 = HSF1 (Homo sapiens, UniProt Q00613 1-529); conditions: protein: recombinant; tags: N-terminal GST; chain copies: 3; dsDNA, one strand shown
# Procedure, shortened: as §1
# SPIC = biological target: T2, SPIC (Homo sapiens, UniProt Q8N5J4 1-248); conditions: protein: recombinant; tags: N-terminal GST; dsDNA, one strand shown
# T2 sequence: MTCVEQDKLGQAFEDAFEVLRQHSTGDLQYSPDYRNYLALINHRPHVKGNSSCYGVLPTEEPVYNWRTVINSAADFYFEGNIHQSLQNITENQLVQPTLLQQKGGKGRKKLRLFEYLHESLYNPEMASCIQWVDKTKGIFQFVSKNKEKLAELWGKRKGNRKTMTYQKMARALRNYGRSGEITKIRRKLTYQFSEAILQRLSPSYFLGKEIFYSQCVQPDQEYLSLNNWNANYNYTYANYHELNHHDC
# Procedure, shortened: as §1
# ELF4 = ELF4 (Homo sapiens, UniProt Q99607 1-663); conditions: protein: recombinant; tags: N-terminal GST; dsDNA, one strand shown
# Procedure, shortened: as §1
# ELK4 = biological target: T3, ELK4 (Homo sapiens, UniProt P28324-2 1-405); conditions: protein: recombinant; tags: N-terminal GST; dsDNA, one strand shown
# T3 sequence: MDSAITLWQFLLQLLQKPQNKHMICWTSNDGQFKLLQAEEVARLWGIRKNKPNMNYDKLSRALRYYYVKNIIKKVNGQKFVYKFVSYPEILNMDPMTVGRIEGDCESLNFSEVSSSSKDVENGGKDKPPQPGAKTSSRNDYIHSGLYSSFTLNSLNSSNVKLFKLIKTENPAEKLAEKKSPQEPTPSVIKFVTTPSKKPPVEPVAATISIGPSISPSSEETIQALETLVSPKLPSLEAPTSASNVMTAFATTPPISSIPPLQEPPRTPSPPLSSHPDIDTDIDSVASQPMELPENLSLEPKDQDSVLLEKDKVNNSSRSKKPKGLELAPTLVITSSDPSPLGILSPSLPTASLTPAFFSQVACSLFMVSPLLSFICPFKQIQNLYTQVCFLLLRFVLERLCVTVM
# Procedure, shortened: as §1
# ETV2 = biological target: T4, ETV2 (Homo sapiens, UniProt O00321 1-342); conditions: protein: recombinant; tags: N-terminal GST; dsDNA, one strand shown
# T4 sequence: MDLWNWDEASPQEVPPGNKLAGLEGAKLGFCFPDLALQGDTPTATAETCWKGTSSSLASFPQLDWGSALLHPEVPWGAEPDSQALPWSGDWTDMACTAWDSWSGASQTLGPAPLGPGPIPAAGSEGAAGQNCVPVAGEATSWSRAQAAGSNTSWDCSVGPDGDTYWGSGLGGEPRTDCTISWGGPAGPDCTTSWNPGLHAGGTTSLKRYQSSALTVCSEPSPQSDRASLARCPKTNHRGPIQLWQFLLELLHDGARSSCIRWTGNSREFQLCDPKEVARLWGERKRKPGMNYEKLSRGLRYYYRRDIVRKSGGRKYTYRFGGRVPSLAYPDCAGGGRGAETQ
# Procedure, shortened: as §1
# ELF3 = biological target: T5, ELF3 (Homo sapiens, UniProt P78545 1-371); conditions: protein: recombinant; tags: N-terminal GST; dsDNA, one strand shown
# T5 sequence: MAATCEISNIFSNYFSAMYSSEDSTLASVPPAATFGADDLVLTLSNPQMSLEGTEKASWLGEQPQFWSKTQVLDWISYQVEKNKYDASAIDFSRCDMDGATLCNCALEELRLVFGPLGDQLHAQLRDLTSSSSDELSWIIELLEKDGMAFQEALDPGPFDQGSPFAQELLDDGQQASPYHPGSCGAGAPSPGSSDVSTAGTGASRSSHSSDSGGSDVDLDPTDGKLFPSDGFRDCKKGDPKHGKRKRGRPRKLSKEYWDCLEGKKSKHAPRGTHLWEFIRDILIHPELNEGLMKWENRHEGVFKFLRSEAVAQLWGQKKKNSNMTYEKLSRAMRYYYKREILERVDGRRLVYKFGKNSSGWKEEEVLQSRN
# Procedure, shortened: as §1
# CRX = CRX (Homo sapiens, UniProt O43186 1-299); conditions: protein: recombinant; tags: N-terminal GST; dsDNA, one strand shown
# Procedure, shortened: as §1
# ETV1 = ETV1 (Homo sapiens, UniProt P50549 1-477); conditions: protein: recombinant; tags: N-terminal GST; dsDNA, one strand shown
# Procedure, shortened: as §1
# ERF = biological target: T6, ERF (Homo sapiens, UniProt P50548 1-548); conditions: protein: recombinant; tags: N-terminal GST; dsDNA, one strand shown
# T6 sequence: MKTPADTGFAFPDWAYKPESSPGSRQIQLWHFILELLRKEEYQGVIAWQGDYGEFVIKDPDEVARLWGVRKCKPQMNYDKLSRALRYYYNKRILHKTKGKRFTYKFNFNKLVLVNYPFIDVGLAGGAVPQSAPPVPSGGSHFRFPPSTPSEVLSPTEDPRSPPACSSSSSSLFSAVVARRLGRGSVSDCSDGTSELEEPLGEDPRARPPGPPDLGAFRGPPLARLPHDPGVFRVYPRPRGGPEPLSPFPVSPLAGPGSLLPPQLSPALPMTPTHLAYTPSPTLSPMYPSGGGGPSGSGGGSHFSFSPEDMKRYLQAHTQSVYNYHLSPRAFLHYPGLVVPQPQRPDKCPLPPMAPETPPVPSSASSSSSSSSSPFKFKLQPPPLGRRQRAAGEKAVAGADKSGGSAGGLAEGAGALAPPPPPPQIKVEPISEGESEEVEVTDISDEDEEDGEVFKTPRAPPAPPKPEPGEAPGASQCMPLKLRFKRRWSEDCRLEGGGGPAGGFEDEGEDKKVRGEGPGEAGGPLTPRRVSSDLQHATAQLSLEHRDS
# Procedure, shortened: as §1
# ETV3L = biological target: T7, ETV3L (Homo sapiens, UniProt Q6ZN32 1-361); conditions: protein: recombinant; tags: N-terminal GST; dsDNA, one strand shown
# T7 sequence: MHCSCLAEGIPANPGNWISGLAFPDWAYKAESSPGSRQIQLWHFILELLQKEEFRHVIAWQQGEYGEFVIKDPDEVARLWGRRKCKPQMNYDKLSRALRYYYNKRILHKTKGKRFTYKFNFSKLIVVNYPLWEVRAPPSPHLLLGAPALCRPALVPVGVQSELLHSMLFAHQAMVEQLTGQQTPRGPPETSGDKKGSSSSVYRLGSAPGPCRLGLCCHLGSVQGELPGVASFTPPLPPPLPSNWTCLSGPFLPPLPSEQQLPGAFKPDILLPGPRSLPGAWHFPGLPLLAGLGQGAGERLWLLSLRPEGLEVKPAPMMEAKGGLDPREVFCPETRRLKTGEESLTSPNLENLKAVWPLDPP
# Procedure, shortened: as §1
# ETS2 = biological target: T8, ETS2 (Homo sapiens, UniProt P15036 1-469); conditions: protein: recombinant; tags: N-terminal GST; dsDNA, one strand shown
# T8 sequence: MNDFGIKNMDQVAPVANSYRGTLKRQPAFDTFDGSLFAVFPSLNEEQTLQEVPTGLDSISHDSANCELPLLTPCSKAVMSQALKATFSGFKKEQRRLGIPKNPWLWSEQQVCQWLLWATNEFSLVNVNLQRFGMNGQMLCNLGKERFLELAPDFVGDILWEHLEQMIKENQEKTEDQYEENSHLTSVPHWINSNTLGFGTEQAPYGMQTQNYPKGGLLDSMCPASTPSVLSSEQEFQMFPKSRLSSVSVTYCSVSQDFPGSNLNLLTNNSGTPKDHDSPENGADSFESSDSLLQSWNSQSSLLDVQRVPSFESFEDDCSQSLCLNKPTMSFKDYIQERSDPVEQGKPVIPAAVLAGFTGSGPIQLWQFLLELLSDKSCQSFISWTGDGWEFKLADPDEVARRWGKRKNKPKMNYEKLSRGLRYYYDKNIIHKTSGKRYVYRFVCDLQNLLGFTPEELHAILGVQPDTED
# Procedure, shortened: as §1
# SPDEF = biological target: T9, SPDEF (Homo sapiens, UniProt O95238 1-335); conditions: protein: recombinant; tags: N-terminal GST; dsDNA, one strand shown
# T9 sequence: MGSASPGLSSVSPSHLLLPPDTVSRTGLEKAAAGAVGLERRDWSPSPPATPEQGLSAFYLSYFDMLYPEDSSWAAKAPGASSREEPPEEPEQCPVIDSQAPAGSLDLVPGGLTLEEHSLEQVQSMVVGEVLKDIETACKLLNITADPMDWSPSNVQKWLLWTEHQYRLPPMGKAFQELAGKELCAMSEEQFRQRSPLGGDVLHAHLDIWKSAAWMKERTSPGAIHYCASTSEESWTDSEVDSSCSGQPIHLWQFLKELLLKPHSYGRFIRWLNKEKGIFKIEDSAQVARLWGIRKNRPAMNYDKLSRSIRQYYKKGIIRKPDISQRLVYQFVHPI
# Procedure, shortened: as §1
# ETV7 = biological target: T10, ETV7 (Homo sapiens, UniProt Q9Y603 1-341); conditions: protein: recombinant; tags: N-terminal GST; dsDNA, one strand shown
# T10 sequence: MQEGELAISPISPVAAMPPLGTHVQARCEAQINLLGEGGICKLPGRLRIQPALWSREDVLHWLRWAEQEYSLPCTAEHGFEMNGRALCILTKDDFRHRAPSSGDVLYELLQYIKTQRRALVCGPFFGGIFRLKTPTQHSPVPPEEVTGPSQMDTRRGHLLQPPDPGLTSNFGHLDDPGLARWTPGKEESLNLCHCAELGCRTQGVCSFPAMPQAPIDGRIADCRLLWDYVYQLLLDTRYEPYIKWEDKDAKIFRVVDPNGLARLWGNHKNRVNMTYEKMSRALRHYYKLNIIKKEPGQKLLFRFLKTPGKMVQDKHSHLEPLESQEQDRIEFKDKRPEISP
# Procedure, shortened: as §1
# ELF5 = biological target: T11, ELF5 (Homo sapiens, UniProt Q9UKW6-2 1-255); conditions: protein: recombinant; tags: N-terminal GST; dsDNA, one strand shown
# T11 sequence: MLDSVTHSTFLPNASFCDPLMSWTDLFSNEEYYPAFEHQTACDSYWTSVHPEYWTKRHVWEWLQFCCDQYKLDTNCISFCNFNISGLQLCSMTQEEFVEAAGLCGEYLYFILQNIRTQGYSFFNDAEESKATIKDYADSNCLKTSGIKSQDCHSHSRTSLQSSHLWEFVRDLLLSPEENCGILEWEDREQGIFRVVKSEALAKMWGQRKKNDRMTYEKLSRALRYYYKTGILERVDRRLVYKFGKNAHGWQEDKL
# Procedure, shortened: as §1
# ETV3 = biological target: T12, ETV3 (Homo sapiens, UniProt P41162-2 1-143); conditions: protein: recombinant; tags: N-terminal GST; dsDNA, one strand shown
# T12 sequence: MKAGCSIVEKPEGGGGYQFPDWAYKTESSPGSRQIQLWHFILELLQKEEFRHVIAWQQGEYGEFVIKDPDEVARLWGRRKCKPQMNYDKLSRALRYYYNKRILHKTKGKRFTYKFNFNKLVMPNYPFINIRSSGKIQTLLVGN
# Procedure, shortened: as §1
# ETV6 = ETV6 (Homo sapiens, UniProt P41212 1-452); conditions: protein: recombinant; tags: N-terminal GST; dsDNA, one strand shown
# Procedure, shortened: as §1
# Chain of HSF1 (Q00613 whole entry): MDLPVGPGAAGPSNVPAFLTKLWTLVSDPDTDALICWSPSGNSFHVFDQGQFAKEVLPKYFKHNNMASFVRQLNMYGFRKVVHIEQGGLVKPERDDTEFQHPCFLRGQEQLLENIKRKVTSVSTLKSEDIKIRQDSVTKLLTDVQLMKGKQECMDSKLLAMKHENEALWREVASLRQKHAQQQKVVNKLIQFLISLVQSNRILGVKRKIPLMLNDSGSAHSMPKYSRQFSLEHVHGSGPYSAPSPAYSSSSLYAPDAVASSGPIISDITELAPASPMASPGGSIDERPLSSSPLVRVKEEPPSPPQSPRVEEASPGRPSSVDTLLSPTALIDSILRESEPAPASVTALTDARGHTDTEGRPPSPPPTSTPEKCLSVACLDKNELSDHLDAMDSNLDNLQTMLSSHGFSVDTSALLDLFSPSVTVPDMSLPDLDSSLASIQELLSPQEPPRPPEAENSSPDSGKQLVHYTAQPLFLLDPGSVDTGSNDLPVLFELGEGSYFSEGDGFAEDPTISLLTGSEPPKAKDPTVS
# Chain of ETV6 (P41212 whole entry): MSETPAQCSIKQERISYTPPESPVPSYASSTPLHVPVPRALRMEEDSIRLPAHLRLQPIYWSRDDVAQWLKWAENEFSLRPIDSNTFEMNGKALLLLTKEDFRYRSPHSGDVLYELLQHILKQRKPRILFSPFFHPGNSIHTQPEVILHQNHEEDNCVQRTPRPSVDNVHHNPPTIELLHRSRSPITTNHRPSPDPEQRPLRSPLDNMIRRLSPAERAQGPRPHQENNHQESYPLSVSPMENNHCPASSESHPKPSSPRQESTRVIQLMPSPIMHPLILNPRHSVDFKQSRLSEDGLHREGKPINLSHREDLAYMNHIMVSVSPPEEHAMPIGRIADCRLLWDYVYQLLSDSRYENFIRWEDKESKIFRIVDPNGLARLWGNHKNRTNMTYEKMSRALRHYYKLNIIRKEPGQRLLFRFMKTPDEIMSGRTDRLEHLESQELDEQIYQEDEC
# Chain of ELF4 (Q99607 whole entry): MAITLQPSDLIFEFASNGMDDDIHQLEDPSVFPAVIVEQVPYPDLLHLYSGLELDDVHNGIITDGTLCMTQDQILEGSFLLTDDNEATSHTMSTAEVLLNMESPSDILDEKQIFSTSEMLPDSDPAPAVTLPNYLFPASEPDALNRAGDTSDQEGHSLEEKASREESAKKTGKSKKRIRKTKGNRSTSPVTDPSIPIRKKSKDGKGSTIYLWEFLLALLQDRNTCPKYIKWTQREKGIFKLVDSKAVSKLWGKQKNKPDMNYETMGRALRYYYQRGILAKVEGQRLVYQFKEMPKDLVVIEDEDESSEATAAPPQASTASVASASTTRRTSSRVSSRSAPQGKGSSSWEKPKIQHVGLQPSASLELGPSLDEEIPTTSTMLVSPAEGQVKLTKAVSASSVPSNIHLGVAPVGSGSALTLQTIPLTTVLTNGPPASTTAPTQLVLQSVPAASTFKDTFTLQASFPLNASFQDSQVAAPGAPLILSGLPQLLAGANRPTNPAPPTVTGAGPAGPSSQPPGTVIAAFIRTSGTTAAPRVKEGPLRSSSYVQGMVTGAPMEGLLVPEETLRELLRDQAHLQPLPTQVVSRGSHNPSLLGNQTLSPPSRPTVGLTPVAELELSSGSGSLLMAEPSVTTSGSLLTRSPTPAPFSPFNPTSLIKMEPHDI
# Chain of CRX (O43186 whole entry): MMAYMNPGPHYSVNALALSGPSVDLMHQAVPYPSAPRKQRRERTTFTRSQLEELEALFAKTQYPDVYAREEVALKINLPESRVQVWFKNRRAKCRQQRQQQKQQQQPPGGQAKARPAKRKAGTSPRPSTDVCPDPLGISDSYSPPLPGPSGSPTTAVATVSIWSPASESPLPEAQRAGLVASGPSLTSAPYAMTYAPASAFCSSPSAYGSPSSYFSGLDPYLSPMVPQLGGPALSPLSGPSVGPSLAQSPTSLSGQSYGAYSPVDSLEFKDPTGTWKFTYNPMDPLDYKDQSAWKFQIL
# Chain of ETV1 (P50549 whole entry): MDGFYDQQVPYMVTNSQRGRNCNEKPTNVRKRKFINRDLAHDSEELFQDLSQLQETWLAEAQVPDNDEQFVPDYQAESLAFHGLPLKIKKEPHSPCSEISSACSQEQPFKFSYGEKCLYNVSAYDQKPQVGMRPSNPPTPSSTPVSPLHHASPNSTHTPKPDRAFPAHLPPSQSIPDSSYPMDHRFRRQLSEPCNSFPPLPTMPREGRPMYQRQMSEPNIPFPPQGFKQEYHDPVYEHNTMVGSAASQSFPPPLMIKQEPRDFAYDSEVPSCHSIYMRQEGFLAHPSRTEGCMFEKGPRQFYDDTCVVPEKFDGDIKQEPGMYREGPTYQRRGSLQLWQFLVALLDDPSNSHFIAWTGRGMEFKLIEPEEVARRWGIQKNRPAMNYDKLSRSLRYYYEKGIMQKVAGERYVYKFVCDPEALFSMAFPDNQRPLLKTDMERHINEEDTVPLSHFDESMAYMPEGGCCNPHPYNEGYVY
# Chain of ETV5 (P41161 whole entry): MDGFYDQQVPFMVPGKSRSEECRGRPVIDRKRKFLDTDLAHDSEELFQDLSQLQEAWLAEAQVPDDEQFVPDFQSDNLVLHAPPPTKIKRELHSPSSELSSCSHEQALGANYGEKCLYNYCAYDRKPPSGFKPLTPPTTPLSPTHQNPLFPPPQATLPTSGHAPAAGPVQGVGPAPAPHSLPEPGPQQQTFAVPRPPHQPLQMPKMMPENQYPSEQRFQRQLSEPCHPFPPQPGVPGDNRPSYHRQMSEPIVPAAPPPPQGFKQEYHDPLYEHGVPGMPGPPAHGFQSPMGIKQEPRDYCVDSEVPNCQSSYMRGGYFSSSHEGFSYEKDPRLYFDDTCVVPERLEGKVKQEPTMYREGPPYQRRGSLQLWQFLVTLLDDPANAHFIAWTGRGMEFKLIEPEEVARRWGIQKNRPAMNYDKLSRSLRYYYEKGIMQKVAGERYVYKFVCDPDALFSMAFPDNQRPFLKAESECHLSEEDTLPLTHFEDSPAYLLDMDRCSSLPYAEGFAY
sequence,measurement,setting,value
TTGACA,binding signal,FEV,"1.34 fold enrichment (6-mer frequency, TF over GST control)"
same,binding signal,ETV5,"1.28 fold enrichment (6-mer frequency, TF over GST control)"
same,binding signal,HSF1,"1.19 fold enrichment (6-mer frequency, TF over GST control)"
same,binding signal,SPIC,"1.21 fold enrichment (6-mer frequency, TF over GST control)"
same,binding signal,ELF4,"1.3 fold enrichment (6-mer frequency, TF over GST control)"
same,binding signal,ELK4,"1.47 fold enrichment (6-mer frequency, TF over GST control)"
same,binding signal,ETV2,"1.36 fold enrichment (6-mer frequency, TF over GST control)"
same,binding signal,ELF3,"1.51 fold enrichment (6-mer frequency, TF over GST control)"
same,binding signal,CRX,"1.22 fold enrichment (6-mer frequency, TF over GST control)"
same,binding signal,ETV1,"1.33 fold enrichment (6-mer frequency, TF over GST control)"
same,binding signal,ERF,"1.46 fold enrichment (6-mer frequency, TF over GST control)"
same,binding signal,ETV3L,"1.37 fold enrichment (6-mer frequency, TF over GST control)"
same,binding signal,ETS2,"1.4 fold enrichment (6-mer frequency, TF over GST control)"
same,binding signal,SPDEF,"1.3 fold enrichment (6-mer frequency, TF over GST control)"
same,binding signal,ETV7,"1.44 fold enrichment (6-mer frequency, TF over GST control)"
same,binding signal,ELF5,"1.29 fold enrichment (6-mer frequency, TF over GST control)"
same,binding signal,ETV3,"1.26 fold enrichment (6-mer frequency, TF over GST control)"
same,binding signal,ETV6,"1.32 fold enrichment (6-mer frequency, TF over GST control)"
